Only some compounds are listed: those with a hit (about 5.3% of all), similar ones and a draw of the others.
MT1-MMP txn act: MT1-MMP promoter reporter activation – cell-based, luciferase luminescence, primary screen. 0.16% of 86,000 active. HT1080 MT1-MMP promoter luciferase reporter, overnight; active compounds read high. activation factor at 10 µM. AID 750, 2007;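 active means activation factor of at least 2 for MT1-MMP transcription at 10 µM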
PostGolgi ctrl: growth inhibition of yeast control strain, primary screen, counter-screen for post-Golgi transport modulator project; efflux-deficient yeast background strain, growth absorbance A615, 16 h; inhibition, % at 10 µM; 5% of 98,000 active
Measles CPE: compounds protecting cells from measles virus cytopathic effect, primary screen, measles RdRp inhibitor project, single point, MLSMR library, absorbance | Measles virus-infected cells, CPE protection | protection (pct of control), % at 4 µM | 1.5% of 140,000 active; in the data active means protection mostly above about 24%, no sharp cut-off; inactive means mostly below about 26%
PostGolgi yeast: phenotypic screen on post-Golgi transport, primary screen | post-Golgi transport phenotypic cell assay | inhibition, % at 10 µM | 0.9% of 98,000 active;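 further: yeast cells grown in 1536-well plates; yeast grown about 18 h at 30C before absorbance read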
Starred values were filed as active, the others as inactive; x = no result given. Unless noted, no stated cut-off is given here; in the data, active means inhibition above about 30%; inactive means the rest.

SMILES | MT1-MMP txn act | PostGolgi ctrl | Measles CPE | PostGolgi yeast
CC1(C)CC(NC(=O)C(Cl)(Cl)Cl)CC(C)(C)N1 | x | x | 3 | x
COc1ccc(Cl)cc1N1Cc2ccccc2C1 | 1.7 | 32* | 4 | -5
COc1ccc(C(=O)c2c(C(F)(F)F)oc3c2C(=O)c2ccccc2C3=O)cc1 | 0.8 | 46* | 6 | 84*
CCC/C=C(\CCC)C(NS(=O)(=O)c1ccc(Cl)cc1)c1ccc(C(=O)OC)cc1 (centres undefined) | 1.3 | x | x | x
O=C(Nc1sc2c(c1C(=O)c1ccc(Cl)cc1)CCCC2)c1cccnc1 | x | 40* | 6 | 8
COc1ccc(OC)c(NC(=O)CSc2ccccc2)c1 | 1.1 | 10 | 3 | 2
CCN(CC)S(=O)(=O)c1cc(Br)ccc1OC | 1.1 | 4 | 2 | 0
CCCC1=C([O-])C2N=CC=CC2=[N+](c2ccccn2)C1=O (centres undefined) | x | x | 7 | x
c1ccc(-c2nc3ccccc3[nH]2)nc1 | x | x | 11 | x
CCC1=C2CC[C@H]3C(=O)N(CC(=O)OC)C(=O)[C@H]3[C@H]2[C@@]2(C)C(=NCCc3c[nH]c4ccccc34)OC(=O)N2C1=O | 1.1 | x | x | x
Cc1cc(-c2csc(NC(=O)c3ccc(C#N)cc3)n2)c(C)n1Cc1ccco1 | x | x | 10 | x
CCN1CCN(C(c2nnnn2Cc2ccc3c(c2)OCO3)C(C)C)CC1 (centres undefined) | 1.1 | x | 56* | x
N#CC1=C(N)Oc2c(oc(CO)cc2=O)C1c1ccsc1 (centres undefined) | 1 | 3 | 9 | -3
Cc1sc(N/N=C/c2cccnc2)nc1-c1ccccc1 | x | 13 | 83* | 1
Clc1cccc(CSc2nnc(-c3c[nH]c4ccccc34)o2)c1 | x | 25 | 5 | -6
COC(=O)c1ccc(C(/C=C/[C@@H](C)C(=O)NCc2ccc(C)o2)NC(=O)OCc2ccccc2)cc1 (some centres undefined) | 1.2 | x | x | x
O=C(O)c1cccc(CN2C(=O)CSC2=O)c1 | 1.1 | 36* | 5 | -2
CCc1nnc(NC(=O)CN2C(=O)c3ccccc3S2(=O)=O)s1 | 1 | 1 | 40* | 2
CC1Cc2cc(-c3csc(NC(=O)Cc4ccccc4)n3)ccc2N1S(C)(=O)=O (centres undefined) | 1.1 | 16 | 71* | -10
Nc1c(Br)cc2oc(-c3ccccc3)nc2c1Br | 2* | x | 8 | x
N#Cc1nc(COc2ccccc2)oc1N1CCC(Cc2ccccc2)CC1 | 1.1 | 40* | 3 | -5
O=C(c1ccc(COc2ccccc2Br)o1)N1CCN(c2ccccn2)CC1 | 1.2 | 35* | 10 | -3
CCCC(=O)N1CCN(S(=O)(=O)c2cc(Cl)ccc2OC)CC1 | 1 | 32* | 7 | 3
O=C(Cn1cc([N+](=O)[O-])cn1)Nc1ccn(Cc2c(F)c(F)c(F)c(F)c2F)n1 | x | -1 | 21 | 0
Cc1oc(C(C)(C)C)cc1C(=O)Nc1cccc(C(=O)O)c1 | 1.5 | -1 | 8 | -3
SMILES | MT1-MMP txn act | PostGolgi ctrl | Measles CPE | PostGolgi yeast
COc1ccc(-c2noc(-c3ccccc3C(=O)NCc3ccco3)n2)cc1OC | 1.3 | 31* | 6 | -2
CC1CC(C)CN(CCOc2cccc(Cl)c2Cl)C1 (centres undefined) | x | x | 7 | x
COc1cccc(N2CCN(c3ncnc4c3[nH]c3ccccc34)CC2C)c1 (centres undefined) | 0.9 | 44* | 11 | 7
COc1ccc(CCNc2nc(N3CCCCC3)nc(N3CCCCC3)n2)cc1OC | 1.4 | 32* | 4 | 4
Cc1cc2c3c(c1)C1(SCC(=O)N1c1ccc(F)cc1)C(=O)N3C(C)(C)CC2C (centres undefined) | 1.1 | 33* | 23 | 11
Cc1ccc(S(=O)(=O)NC(C(=O)Oc2cc3oc(=O)cc(C)c3cc2Cl)C(C)C)cc1 (centres undefined) | x | x | 27 | x
O=C(NCCC1=CCCCC1)C(=O)NCc1ccccc1Cl | x | 34* | 21 | 1
CCOC(=O)c1c(NC(=O)CN2CCCc3ccccc32)sc(C(C)=O)c1C | x | x | 6 | x
Cc1ccc2nsnc2c1S(=O)(=O)NCc1cccnc1 | 1.2 | -8 | 39* | 1
O=C(CCCCCN1C(=O)c2ccccc2C1=O)Nc1ccc(F)cc1 | 1.2 | x | 11 | x
Cc1ccccc1OCCSCc1nc2ccccc2[nH]1 | x | x | 18 | x
CC(=O)N1CCc2cc(C(=O)CN3CCC(C)CC3)ccc21 | 1 | 3 | 35* | -4
O=C(N/N=C/c1ccc2c(c1)OCO2)c1cc(-c2ccccc2Cl)nc2ccccc12 | x | x | 5 | x
Cc1ccc(CNC(=O)[C@H]2C[C@@H]2[C@H](NP(=O)(c2ccccc2)c2ccccc2)c2ccccc2)c(F)c1F | 1.2 | x | x | x
CCNC(=O)[C@H](C)/C=C/C(NC(=O)OCc1ccccc1)c1ccc(C(=O)OC)cc1 (some centres undefined) | 1.1 | x | x | x
CC(=C\C(=O)O)/C(=C/c1ccccc1)C(=O)O | x | 2 | 25* | 0
COc1ccc(S(=O)(=O)N2CCCC(C(=O)NC3CCCCC3)C2)cc1 (centres undefined) | 1 | 32* | 6 | -2
CC(OC(=O)c1cccnc1SCc1cc(=O)n2ccccc2n1)c1ccccn1 (centres undefined) | 1.3 | 10 | 5 | -5
